In PMC7862700, “An all-to-all approach to the identification of sequence-specific readers for epigenetic DNA modifications on cytosine”:

Columns and labels:
Experiment in all cases: DAPPL (digital affinity profiling via proximity ligation, sequencing); 10 mM Tris-HCl pH 7.5, 50 mM NaCl, 1 mM DTT, 4% glycerol, room temperature, 30 min; GST-TFs on glutathione beads, 16-mer random dsDNA library, 0.1% formaldehyde crosslink after washing; high values mean tight binding
[1] = biological target: T1, FLI1 (Homo sapiens, UniProt Q01543 1-452); conditions: protein: recombinant; tags: N-terminal GST; dsDNA, one strand shown
T1 sequence: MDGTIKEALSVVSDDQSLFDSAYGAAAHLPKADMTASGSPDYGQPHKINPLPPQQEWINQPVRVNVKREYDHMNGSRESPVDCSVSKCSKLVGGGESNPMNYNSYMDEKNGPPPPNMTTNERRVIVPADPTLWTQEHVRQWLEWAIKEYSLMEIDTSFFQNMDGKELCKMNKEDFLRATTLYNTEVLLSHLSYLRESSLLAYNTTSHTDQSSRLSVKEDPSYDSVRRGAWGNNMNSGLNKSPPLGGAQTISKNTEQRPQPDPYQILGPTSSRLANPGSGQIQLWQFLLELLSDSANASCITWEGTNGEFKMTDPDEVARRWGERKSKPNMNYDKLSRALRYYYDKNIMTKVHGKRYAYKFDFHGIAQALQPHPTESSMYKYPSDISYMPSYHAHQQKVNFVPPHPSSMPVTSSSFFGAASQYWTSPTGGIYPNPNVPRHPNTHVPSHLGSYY
Outline: (§1)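 Binding signal is defined as a hexamer's read frequency for one factor over its frequency for the tag-only sample. To obtain reads, GST-fused human transcription factors were expressed in yeast, captured on glutathione beads, barcoded with DNA and pooled with that sample. Pools met 200 nmole of a 16-mer random double-stranded DNA library in Tris/NaCl/DTT/glycerol buffer for 30 min at room temperature before washing, 0.1% formaldehyde crosslinking, proximity ligation (BsaI/T4 ligase, 1 h, 37 °C), PCR and Illumina NextSeq500 sequencing.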

[2] = biological target: T2, ELK1 (Homo sapiens, UniProt P19419 1-428); conditions: protein: recombinant; tags: N-terminal GST; dsDNA, one strand shown
T2 sequence: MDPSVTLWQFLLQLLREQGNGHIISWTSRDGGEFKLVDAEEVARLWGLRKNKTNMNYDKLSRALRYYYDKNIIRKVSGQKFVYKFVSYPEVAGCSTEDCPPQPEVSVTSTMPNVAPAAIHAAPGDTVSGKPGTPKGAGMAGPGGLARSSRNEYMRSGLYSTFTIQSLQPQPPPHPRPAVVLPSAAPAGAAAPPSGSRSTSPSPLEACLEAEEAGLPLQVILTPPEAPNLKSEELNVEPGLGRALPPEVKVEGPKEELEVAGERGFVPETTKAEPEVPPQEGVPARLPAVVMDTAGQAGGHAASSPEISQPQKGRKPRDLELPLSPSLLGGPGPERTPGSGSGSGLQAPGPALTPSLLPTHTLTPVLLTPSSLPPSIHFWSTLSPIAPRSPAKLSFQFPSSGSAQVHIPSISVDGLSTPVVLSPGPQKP
Outline: as §1

[3] = biological target: T3, GABPA (Homo sapiens, UniProt Q06546 1-454); conditions: protein: recombinant; tags: N-terminal GST; dsDNA, one strand shown
T3 sequence: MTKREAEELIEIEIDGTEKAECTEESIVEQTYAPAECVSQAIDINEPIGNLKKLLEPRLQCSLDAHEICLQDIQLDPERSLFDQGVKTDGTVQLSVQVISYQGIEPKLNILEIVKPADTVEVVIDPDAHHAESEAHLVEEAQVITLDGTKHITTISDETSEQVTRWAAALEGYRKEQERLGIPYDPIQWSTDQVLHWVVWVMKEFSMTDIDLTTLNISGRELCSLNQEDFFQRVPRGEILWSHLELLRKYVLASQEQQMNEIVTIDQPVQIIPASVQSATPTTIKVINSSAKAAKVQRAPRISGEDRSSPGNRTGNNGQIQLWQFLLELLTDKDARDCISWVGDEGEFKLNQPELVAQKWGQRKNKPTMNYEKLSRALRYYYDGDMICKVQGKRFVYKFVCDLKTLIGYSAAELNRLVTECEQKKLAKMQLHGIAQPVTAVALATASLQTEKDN
Outline: as §1

[4] = biological target: T4, ERG (Homo sapiens, UniProt P11308 1-479); conditions: protein: recombinant; tags: N-terminal GST; dsDNA, one strand shown
T4 sequence: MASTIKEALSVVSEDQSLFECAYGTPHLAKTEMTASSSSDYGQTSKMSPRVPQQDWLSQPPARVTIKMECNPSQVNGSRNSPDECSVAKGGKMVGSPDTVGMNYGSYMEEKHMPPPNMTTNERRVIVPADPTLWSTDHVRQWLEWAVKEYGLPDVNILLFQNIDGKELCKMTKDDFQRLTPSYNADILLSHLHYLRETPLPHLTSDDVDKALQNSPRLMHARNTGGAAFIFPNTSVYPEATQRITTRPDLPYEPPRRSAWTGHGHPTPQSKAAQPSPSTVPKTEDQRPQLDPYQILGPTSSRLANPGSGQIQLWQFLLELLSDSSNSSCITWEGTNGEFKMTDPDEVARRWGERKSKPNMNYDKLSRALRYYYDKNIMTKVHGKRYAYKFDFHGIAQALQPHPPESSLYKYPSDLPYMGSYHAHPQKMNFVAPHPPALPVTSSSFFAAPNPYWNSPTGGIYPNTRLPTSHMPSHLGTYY
Outline: as §1

[5] = biological target: ELF1 (Homo sapiens, UniProt P32519 1-619); conditions: protein: recombinant; tags: N-terminal GST; dsDNA, one strand shown
Outline: as §1

[6] = biological target: T5, EHF (Homo sapiens, UniProt Q9NZC4 1-300); conditions: protein: recombinant; tags: N-terminal GST; dsDNA, one strand shown
T5 sequence: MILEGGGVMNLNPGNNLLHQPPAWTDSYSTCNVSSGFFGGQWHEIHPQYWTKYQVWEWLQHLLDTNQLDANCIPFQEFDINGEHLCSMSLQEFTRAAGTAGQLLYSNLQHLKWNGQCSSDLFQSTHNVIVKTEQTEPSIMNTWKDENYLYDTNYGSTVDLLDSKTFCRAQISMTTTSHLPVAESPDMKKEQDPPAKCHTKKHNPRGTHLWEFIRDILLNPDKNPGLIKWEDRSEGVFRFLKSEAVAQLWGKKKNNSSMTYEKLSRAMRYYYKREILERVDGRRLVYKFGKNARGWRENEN
Outline: as §1

[7] = biological target: SPI1 (Homo sapiens, UniProt P17947 1-270); conditions: protein: recombinant; tags: N-terminal GST; dsDNA, one strand shown
Outline: as §1

[8] = biological target: SPIB (Homo sapiens, UniProt Q01892 1-262); conditions: protein: recombinant; tags: N-terminal GST; dsDNA, one strand shown
Outline: as §1

[9] = biological target: T6, ELK3 (Homo sapiens, UniProt P41970 1-407); conditions: protein: recombinant; tags: N-terminal GST; dsDNA, one strand shown
T6 sequence: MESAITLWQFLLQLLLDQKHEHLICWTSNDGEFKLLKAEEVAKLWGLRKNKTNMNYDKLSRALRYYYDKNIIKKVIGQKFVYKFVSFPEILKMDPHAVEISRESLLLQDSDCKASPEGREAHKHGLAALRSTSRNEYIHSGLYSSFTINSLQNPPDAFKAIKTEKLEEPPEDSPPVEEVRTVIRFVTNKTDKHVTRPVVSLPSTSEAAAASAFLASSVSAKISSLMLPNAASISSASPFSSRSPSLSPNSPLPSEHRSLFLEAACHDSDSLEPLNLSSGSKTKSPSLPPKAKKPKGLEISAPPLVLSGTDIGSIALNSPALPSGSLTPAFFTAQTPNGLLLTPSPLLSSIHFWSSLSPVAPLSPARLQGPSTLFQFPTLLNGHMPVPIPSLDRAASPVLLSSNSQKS
Outline: as §1

[10] = biological target: T7, FEV (Homo sapiens, UniProt Q99581 1-238); conditions: protein: recombinant; tags: N-terminal GST; dsDNA, one strand shown
T7 sequence: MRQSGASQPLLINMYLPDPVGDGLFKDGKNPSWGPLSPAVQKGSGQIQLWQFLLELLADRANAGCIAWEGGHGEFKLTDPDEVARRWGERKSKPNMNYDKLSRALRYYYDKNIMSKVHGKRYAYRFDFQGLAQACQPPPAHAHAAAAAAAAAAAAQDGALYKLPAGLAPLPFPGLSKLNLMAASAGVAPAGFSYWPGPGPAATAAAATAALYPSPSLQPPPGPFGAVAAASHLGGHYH
Outline: as §1

[11] = biological target: ETV5 (Homo sapiens, UniProt P41161 1-510); conditions: protein: recombinant; tags: N-terminal GST; dsDNA, one strand shown
Outline: as §1

[12] = biological target: HSF1 (Homo sapiens, UniProt Q00613 1-529); conditions: protein: recombinant; tags: N-terminal GST; chain copies: 3; dsDNA, one strand shown
Outline: as §1

[13] = biological target: T8, SPIC (Homo sapiens, UniProt Q8N5J4 1-248); conditions: protein: recombinant; tags: N-terminal GST; dsDNA, one strand shown
T8 sequence: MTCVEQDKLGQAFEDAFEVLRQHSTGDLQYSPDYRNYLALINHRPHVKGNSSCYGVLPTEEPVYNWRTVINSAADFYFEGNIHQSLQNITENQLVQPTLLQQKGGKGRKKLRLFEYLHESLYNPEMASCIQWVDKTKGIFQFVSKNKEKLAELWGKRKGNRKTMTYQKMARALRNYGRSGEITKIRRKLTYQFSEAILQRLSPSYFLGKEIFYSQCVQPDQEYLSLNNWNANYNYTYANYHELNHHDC
Outline: as §1

[14] = biological target: ELF4 (Homo sapiens, UniProt Q99607 1-663); conditions: protein: recombinant; tags: N-terminal GST; dsDNA, one strand shown
Outline: as §1

[15] = biological target: T9, ELK4 (Homo sapiens, UniProt P28324-2 1-405); conditions: protein: recombinant; tags: N-terminal GST; dsDNA, one strand shown
T9 sequence: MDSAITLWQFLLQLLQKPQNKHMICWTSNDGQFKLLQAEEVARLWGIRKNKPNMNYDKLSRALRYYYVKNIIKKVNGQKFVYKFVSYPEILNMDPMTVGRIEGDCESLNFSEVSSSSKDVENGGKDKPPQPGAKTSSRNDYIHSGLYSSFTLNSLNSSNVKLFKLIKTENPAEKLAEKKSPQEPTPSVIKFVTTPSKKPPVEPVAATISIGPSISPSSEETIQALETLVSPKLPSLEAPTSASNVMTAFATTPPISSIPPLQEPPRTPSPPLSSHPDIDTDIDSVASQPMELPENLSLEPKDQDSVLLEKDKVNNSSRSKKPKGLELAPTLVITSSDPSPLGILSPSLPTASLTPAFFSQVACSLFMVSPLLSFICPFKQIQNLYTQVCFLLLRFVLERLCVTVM
Outline: as §1

[16] = biological target: T10, ELF3 (Homo sapiens, UniProt P78545 1-371); conditions: protein: recombinant; tags: N-terminal GST; dsDNA, one strand shown
T10 sequence: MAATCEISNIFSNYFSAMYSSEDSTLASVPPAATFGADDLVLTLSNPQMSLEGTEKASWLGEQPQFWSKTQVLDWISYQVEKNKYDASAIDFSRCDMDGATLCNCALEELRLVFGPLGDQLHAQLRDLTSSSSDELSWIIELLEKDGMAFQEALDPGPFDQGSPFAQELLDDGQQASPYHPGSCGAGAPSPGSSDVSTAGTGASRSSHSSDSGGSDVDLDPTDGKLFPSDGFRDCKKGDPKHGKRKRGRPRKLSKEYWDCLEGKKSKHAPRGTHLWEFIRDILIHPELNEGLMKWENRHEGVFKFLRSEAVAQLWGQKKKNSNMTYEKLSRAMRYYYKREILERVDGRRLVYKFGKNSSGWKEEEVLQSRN
Outline: as §1

[17] = biological target: CRX (Homo sapiens, UniProt O43186 1-299); conditions: protein: recombinant; tags: N-terminal GST; dsDNA, one strand shown
Outline: as §1

[18] = biological target: ETV1 (Homo sapiens, UniProt P50549 1-477); conditions: protein: recombinant; tags: N-terminal GST; dsDNA, one strand shown
Outline: as §1

ETV5, sequence (P41161 whole entry): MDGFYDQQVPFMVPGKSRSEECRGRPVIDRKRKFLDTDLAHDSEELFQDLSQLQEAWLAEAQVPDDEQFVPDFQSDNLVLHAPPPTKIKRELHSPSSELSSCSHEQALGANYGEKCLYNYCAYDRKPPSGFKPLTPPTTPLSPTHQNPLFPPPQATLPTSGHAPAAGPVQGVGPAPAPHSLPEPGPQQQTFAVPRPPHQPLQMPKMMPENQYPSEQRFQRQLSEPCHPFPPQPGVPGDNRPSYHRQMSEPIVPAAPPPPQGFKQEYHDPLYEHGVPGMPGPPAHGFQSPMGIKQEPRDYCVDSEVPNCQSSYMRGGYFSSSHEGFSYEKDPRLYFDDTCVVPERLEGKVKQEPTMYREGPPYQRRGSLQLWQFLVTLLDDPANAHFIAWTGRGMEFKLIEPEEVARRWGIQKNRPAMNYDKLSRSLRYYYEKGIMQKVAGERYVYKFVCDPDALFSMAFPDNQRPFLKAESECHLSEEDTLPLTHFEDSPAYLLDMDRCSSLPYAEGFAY
CRX, sequence (O43186 whole entry): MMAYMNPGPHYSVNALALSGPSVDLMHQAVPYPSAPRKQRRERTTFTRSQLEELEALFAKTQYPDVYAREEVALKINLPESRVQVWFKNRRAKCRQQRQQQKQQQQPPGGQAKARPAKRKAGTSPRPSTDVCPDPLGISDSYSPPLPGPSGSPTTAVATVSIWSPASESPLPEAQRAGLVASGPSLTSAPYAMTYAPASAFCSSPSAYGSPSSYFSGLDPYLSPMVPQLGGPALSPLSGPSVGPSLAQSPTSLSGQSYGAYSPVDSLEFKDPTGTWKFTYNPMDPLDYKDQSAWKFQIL
ELF1, sequence (P32519 whole entry): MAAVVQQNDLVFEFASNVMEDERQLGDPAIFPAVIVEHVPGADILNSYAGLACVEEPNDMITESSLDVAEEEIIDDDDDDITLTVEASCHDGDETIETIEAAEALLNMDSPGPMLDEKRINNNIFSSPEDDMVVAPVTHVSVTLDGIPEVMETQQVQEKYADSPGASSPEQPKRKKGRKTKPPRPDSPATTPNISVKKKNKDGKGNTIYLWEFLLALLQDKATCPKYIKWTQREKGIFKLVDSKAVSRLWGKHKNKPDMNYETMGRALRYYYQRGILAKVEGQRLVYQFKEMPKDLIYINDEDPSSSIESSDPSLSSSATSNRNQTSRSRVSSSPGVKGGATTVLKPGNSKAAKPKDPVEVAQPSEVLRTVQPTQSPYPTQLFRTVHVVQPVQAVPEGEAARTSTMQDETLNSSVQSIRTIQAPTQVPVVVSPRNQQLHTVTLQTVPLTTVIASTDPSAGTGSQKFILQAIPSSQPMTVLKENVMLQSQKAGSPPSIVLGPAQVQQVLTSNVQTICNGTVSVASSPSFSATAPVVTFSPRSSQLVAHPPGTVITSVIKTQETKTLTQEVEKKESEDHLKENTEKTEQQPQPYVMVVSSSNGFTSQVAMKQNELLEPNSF
HSF1, sequence (Q00613 whole entry): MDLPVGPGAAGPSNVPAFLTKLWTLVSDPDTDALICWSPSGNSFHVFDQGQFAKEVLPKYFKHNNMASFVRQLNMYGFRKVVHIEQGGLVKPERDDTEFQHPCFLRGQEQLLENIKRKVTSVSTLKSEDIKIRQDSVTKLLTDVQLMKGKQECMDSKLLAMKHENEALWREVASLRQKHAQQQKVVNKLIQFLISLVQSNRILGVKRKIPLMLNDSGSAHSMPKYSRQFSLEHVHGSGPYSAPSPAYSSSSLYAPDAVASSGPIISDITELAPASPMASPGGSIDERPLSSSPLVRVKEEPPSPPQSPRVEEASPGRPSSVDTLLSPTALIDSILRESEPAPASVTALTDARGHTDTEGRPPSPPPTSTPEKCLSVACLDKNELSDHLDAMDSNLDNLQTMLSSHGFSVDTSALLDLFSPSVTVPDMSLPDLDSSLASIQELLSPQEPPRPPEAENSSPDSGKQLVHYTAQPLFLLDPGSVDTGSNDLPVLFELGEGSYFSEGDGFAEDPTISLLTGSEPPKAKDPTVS
SPIB, sequence (Q01892 whole entry): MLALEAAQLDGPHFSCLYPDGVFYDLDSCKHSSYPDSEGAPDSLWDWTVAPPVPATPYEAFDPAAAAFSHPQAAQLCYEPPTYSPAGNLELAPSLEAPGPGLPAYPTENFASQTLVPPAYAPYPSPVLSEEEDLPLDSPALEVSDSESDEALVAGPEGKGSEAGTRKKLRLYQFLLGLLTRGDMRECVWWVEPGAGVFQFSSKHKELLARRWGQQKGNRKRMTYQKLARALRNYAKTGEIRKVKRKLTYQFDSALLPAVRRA
ELF4, sequence (Q99607 whole entry): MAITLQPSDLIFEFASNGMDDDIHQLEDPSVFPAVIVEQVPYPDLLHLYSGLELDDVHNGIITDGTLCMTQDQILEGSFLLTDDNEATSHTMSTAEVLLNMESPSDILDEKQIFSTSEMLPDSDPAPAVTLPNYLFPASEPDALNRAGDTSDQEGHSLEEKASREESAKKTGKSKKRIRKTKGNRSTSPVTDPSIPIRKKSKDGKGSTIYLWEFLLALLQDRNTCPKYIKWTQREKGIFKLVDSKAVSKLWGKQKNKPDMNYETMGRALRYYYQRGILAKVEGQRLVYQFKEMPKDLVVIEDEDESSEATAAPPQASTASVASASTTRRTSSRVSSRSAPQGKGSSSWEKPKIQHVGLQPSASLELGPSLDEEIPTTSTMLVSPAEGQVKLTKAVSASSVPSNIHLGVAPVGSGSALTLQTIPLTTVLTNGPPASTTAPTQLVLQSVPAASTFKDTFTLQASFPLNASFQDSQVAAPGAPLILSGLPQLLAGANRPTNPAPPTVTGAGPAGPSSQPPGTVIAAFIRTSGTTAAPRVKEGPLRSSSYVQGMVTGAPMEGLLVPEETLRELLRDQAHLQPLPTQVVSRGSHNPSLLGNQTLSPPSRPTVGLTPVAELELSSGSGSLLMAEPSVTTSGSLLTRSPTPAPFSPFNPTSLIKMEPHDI
ETV1, sequence (P50549 whole entry): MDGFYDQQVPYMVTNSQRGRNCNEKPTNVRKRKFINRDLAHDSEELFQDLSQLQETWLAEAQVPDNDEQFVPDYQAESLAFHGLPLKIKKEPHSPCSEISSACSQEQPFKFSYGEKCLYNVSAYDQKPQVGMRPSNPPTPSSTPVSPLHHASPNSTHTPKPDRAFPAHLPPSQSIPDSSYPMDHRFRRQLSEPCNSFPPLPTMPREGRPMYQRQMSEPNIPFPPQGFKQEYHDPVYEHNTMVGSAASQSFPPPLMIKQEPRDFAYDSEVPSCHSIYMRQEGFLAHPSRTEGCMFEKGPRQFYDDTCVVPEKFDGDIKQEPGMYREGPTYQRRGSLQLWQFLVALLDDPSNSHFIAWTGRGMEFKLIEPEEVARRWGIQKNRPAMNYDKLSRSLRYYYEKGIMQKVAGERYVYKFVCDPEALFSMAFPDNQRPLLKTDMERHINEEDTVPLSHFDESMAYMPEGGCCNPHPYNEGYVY

| Sequence | binding signal [1] | binding signal [2] | binding signal [3] | binding signal [4] | binding signal [5] | binding signal [6] | binding signal [7] | binding signal [8] | binding signal [9] | binding signal [10] | binding signal [11] | binding signal [12] | binding signal [13] | binding signal [14] | binding signal [15] | binding signal [16] | binding signal [17] | binding signal [18] |
| --- | --- | --- | --- | --- | --- | --- | --- | --- | --- | --- | --- | --- | --- | --- | --- | --- | --- | --- |
| ATAAAG | 1.01 fold enrichment (6-mer frequency, TF over GST control) | 1.01 fold enrichment (6-mer frequency, TF over GST control) | 1.05 fold enrichment (6-mer frequency, TF over GST control) | 1.12 fold enrichment (6-mer frequency, TF over GST control) | 1.06 fold enrichment (6-mer frequency, TF over GST control) | 1.11 fold enrichment (6-mer frequency, TF over GST control) | 1.21 fold enrichment (6-mer frequency, TF over GST control) | 1.1 fold enrichment (6-mer frequency, TF over GST control) | 1.12 fold enrichment (6-mer frequency, TF over GST control) | 1.04 fold enrichment (6-mer frequency, TF over GST control) | 1.03 fold enrichment (6-mer frequency, TF over GST control) | 1.27 fold enrichment (6-mer frequency, TF over GST control) | 1.09 fold enrichment (6-mer frequency, TF over GST control) | 1.08 fold enrichment (6-mer frequency, TF over GST control) | 1.16 fold enrichment (6-mer frequency, TF over GST control) | 1.02 fold enrichment (6-mer frequency, TF over GST control) | 1.53 fold enrichment (6-mer frequency, TF over GST control) | 1.04 fold enrichment (6-mer frequency, TF over GST control) |
| TCCCAA | 1.14 fold enrichment (6-mer frequency, TF over GST control) | 1.2 fold enrichment (6-mer frequency, TF over GST control) | 1.25 fold enrichment (6-mer frequency, TF over GST control) | 1.28 fold enrichment (6-mer frequency, TF over GST control) | 1.3 fold enrichment (6-mer frequency, TF over GST control) | 1.31 fold enrichment (6-mer frequency, TF over GST control) | 1.2 fold enrichment (6-mer frequency, TF over GST control) | 1.15 fold enrichment (6-mer frequency, TF over GST control) | 1.28 fold enrichment (6-mer frequency, TF over GST control) | 1.17 fold enrichment (6-mer frequency, TF over GST control) | 1.2 fold enrichment (6-mer frequency, TF over GST control) | 1.11 fold enrichment (6-mer frequency, TF over GST control) | 1.17 fold enrichment (6-mer frequency, TF over GST control) | 1.24 fold enrichment (6-mer frequency, TF over GST control) | 1.09 fold enrichment (6-mer frequency, TF over GST control) | 1.16 fold enrichment (6-mer frequency, TF over GST control) | 1.23 fold enrichment (6-mer frequency, TF over GST control) | 1.2 fold enrichment (6-mer frequency, TF over GST control) |
